Source: PubChem BioAssay
Luc counter – Kinase-Glo luciferase inhibition (counter-screen). Q27757. Kinase-Glo luciferase, ATP luminescence, 8 min. Potency, µM (top dose mostly 38.3 µM), actives largely listed as inhibitors. hit rate 0.28% among 200,000; active means well fitted inhibition curve with a large enough effect; inconclusive means small, poorly fitted or top-dose-only effect; further: nearly all actives have a fitted effect of over 60% in size
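Substrate mix (final 50 mM imidazole pH 7.2, 50 mM KCl, 7 mM MgCl2, 10 uM ATP, 0.01% Tween 20, 0.05% BSA) plus pin-tool compound, then Kinase-Glo detection mix; 8 min ambient, luminescence read.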
KCNH2 WT inh – blocks the wildtype human KCNH2 potassium channel. Q12809. U2OS, BacMam KCNH2, thallium flux FluxOr; stronger effect = lower value. activity change, % at 1.84 µM. hit rate 0.37% among 340,000;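 active means maximum activity change below -70%; inconclusive means maximum activity change between -70% and -50%; inactive means maximum activity change above -50%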
Target sequence (Q12809 whole entry, looked up): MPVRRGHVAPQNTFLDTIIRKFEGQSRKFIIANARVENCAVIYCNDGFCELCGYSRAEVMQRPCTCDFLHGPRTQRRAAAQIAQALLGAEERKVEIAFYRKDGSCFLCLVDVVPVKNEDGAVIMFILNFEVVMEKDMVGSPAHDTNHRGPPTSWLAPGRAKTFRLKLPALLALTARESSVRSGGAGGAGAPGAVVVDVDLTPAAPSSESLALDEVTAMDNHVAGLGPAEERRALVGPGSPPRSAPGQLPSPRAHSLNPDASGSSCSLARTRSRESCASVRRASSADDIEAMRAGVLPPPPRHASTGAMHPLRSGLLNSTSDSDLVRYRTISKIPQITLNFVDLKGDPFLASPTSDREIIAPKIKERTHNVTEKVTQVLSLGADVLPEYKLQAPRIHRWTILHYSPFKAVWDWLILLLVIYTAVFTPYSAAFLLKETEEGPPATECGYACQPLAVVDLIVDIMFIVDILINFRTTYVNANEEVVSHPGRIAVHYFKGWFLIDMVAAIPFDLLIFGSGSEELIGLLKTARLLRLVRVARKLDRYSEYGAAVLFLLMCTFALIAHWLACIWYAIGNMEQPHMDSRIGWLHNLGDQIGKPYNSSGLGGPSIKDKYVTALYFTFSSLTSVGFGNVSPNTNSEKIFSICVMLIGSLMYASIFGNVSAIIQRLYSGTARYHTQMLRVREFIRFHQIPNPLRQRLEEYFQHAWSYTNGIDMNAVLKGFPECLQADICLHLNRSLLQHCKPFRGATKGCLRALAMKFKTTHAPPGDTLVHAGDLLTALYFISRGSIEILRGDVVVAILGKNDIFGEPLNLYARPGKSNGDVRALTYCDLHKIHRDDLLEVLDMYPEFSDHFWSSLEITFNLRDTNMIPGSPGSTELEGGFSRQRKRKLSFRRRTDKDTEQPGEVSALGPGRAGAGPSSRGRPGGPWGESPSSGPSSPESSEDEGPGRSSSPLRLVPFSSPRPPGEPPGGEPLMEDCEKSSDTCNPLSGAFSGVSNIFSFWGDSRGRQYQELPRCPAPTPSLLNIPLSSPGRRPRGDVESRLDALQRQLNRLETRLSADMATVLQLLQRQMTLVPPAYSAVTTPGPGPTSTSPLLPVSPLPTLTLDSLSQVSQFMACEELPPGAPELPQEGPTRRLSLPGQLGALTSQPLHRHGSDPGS
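U2OS cells were transduced with wild-type KCNH2 virus (2.03 x 10^8 / mL) for 4 h at room temperature, then cultured overnight at 37 C. Thallium flux was read with FluxOr dye. Rate constants were normalized to DMSO controls.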
KCNH2 3.1 block – inhibitors of human KCNH2 3.1 potassium channel isoform | activity change, % (tested at about 1.8 µM) | AID 720553 | hit rate 0.95% among 340,000 | U2OS KCNH2 3.1, thallium flux FluxOr; stronger effect = lower value;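 active means maximum activity change below -70%; inconclusive means maximum activity change from -70% to -50%; inactive means maximum activity change above -50%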;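 further: thallium influx rate constant from kinetic fluorescence after stimulation buffer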
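FluxOr-based Tl+ influx in U2OS cells transduced with KCNH2 3.1 virus; rate constants normalized to DMSO controls.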
Numbers stand for hits; [ ] = dose if it differs, or a comment. An excerpt weighted towards active compounds, which were near 1.2% of everything screened.

How did O=C(c1ccc(F)cc1)C1CCN(Cc2ccc(F)cc2)CC1 do in these assays?
KCNH2 WT inh: inactive; KCNH2 3.1 block: inactive

How did CCOc1ccc(OCc2cccc(C(=O)O)c2)cc1 do in these assays?
Luc counter: 11.2µM; KCNH2 WT inh: inactive; KCNH2 3.1 block: inactive

What do the screens show for `CC(=O)N=c1c(C#N)cc2c(=O)n3cccc(C)c3nc2n1CC(C)C`?
Luc counter: inactive

What do the screens show for `CCCSC1=C(C#N)C(c2ccccc2C)CC(=O)N1` (configuration not stated)?
Luc counter: inactive; KCNH2 WT inh: inactive; KCNH2 3.1 block: inactive

How did CCN(CC(=O)Nc1ccc(NC(C)=O)cc1)C(=O)c1cn(-c2ccccc2)nc1-c1cccs1 do in these assays?
KCNH2 WT inh: inactive; KCNH2 3.1 block: inactive

How did O=C(C1CCC(=O)N(C2CC2)C1)N1CCC(Oc2cccc(C(F)(F)F)c2)CC1 (configuration not stated) do in these assays?
KCNH2 WT inh: inactive; KCNH2 3.1 block: inactive

What do the screens show for `Cc1nc2ccccc2n1CCOc1ccc([N+](=O)[O-])cc1`?
Luc counter: inactive; KCNH2 WT inh: inactive; KCNH2 3.1 block: -79

How did COc1ccc(CN2CCC[C@]3(N[C@H](c4ccc(C)cc4)[C@@H]4C(=O)N(Cc5ccccc5)C(=O)[C@@H]43)C2=O)cc1 do in these assays?
KCNH2 WT inh: inactive; KCNH2 3.1 block: inactive

What do the screens show for `CCOC(=O)CCCNC(=O)N1CCc2nc(-c3ccc(OC)cc3C)c3c(c2C1)CO[C@@H](c1ccccc1)C3`?
Luc counter: inactive[7.66 µM]

How did O=C(NCc1cccnc1)C(=O)Nc1ccc2c(c1)OCO2 do in these assays?
Luc counter: inactive; KCNH2 WT inh: inactive; KCNH2 3.1 block: inactive

How did CC(=O)c1ccc(Nc2nc(-c3sc(C)nc3C)cs2)cc1 do in these assays?
KCNH2 WT inh: -134; KCNH2 3.1 block: inactive

Results for CCOc1ccc(NC(=S)NCc2nc3ccccc3[nH]2)cc1 ?
Luc counter: inactive; KCNH2 3.1 block: inconclusive

What do the screens show for `O=S(=O)(c1ccc2c(c1)CCN2)N1CCOCC1`?
KCNH2 WT inh: inactive; KCNH2 3.1 block: inactive

What do the screens show for `COc1ccc(NC(=O)CCn2cccc2)cc1`?
Luc counter: inactive; KCNH2 WT inh: inactive; KCNH2 3.1 block: -78

What do the screens show for `CC1CCN(C(=O)CSc2nc(=O)n3ccccc3n2)CC1`?
KCNH2 WT inh: inactive; KCNH2 3.1 block: inactive

What do the screens show for `O=C(Nc1c(C(=O)N2CCC(N3CCCCC3)CC2)oc2ccccc12)c1ccc(F)cc1`?
KCNH2 WT inh: inactive; KCNH2 3.1 block: inconclusive

Results for C#Cc1ccc([C@H]2C=C(C(=O)OCC=C)O[C@@H](OCCCCO)C2)cc1 ?
KCNH2 WT inh: inactive; KCNH2 3.1 block: inactive

What do the screens show for `Cc1ccc(NS(=O)(=O)c2cccc(C(=O)N3CCN(C(=O)c4ccco4)CC3)c2)cc1`?
KCNH2 WT inh: inactive; KCNH2 3.1 block: inactive

What do the screens show for `Cc1ccc(S(=O)(=O)N2CCOCC2)cc1NC(=O)COC(=O)COc1ccc(C#N)cc1`?
KCNH2 WT inh: inactive; KCNH2 3.1 block: inactive

What do the screens show for `O=C(c1ccc(-n2c(=O)c(=O)[nH]c3ccccc32)cc1)N1CCCN(Cc2ccccc2)CC1`?
Luc counter: inactive

How did CC1N(C(=O)N(C)C)CCN1S(=O)(=O)c1ccccc1 (configuration not stated) do in these assays?
KCNH2 WT inh: inactive; KCNH2 3.1 block: inactive

What do the screens show for `COc1ccc(-c2ccnc3nc(N4CCOCC4)nn23)cc1`?
Luc counter: inactive; KCNH2 WT inh: inactive; KCNH2 3.1 block: -108

What do the screens show for `C/C=C/C=C\C(=O)Nc1cccc(C2=NOC3(C2)C[C@H](C(N)=O)N(C(=O)/C=C/C)C3)c1` (some centres not stated)?
KCNH2 WT inh: inactive; KCNH2 3.1 block: -177

Results for C=CCn1c(SCC(=O)Nc2ccc(S(N)(=O)=O)cc2)nnc1-c1cnccn1 ?
KCNH2 WT inh: -143.3; KCNH2 3.1 block: inactive

Results for Cc1ccc(C2=N/C(=C\c3ccc(F)cc3)C(=O)N2)cc1 ?
KCNH2 WT inh: inactive; KCNH2 3.1 block: inactive

What do the screens show for `CN1CCC(N(C)C(=O)c2cc(S(=O)(=O)N3CCOCC3)ccc2Cl)CC1`?
KCNH2 WT inh: inactive; KCNH2 3.1 block: inactive

Results for C[N+](C)(C)c1ncnc2c1ncn2[C@@H]1CCCCO1 ?
Luc counter: inactive[7.66 µM]

What do the screens show for `c1ccc2c(-c3c[nH]c4ccccc34)c3ccccc3nc2c1`?
Luc counter: inactive; KCNH2 WT inh: inactive; KCNH2 3.1 block: inactive

How did CCCCCCNc1nc(NCc2ccco2)nc(OCC)n1 do in these assays?
Luc counter: inactive; KCNH2 WT inh: inactive; KCNH2 3.1 block: -73

What do the screens show for `Cc1cc(C)nc(N2C(=O)CC(C(=O)O)NC2=NCCc2c[nH]c3ccccc23)n1` (configuration not stated)?
Luc counter: inactive; KCNH2 WT inh: inactive; KCNH2 3.1 block: inactive

What do the screens show for `CC(=O)NC12CC3CC(C1)CC(C(=O)N1CCN(S(=O)(=O)c4cccc(C(F)(F)F)c4)CC1)(C3)C2`?
KCNH2 WT inh: inactive; KCNH2 3.1 block: inactive

What do the screens show for `CCOc1ccc(CN2CCN(Cc3cccn3-c3nccs3)CC2CCO)cc1` (configuration not stated)?
KCNH2 WT inh: -134; KCNH2 3.1 block: -113

Results for CCOCCCN(C)C1CCN(C(=O)c2oc3ccccc3c2NC(=O)c2ccc(F)cc2)CC1 ?
KCNH2 WT inh: -82; KCNH2 3.1 block: -92

Results for COc1ccc(NC(=S)N2CCC(C(=O)c3ccc(Cl)cc3)CC2)cc1 ?
KCNH2 WT inh: inactive; KCNH2 3.1 block: inactive

How did O=c1cc2c(nn1Cc1ccc(Cl)cc1)-c1ccccc1CC2 do in these assays?
Luc counter: inactive; KCNH2 WT inh: inactive; KCNH2 3.1 block: -95

Results for N=c1c2c(-c3ccccc3)c(-c3ccccc3)oc2ncn1CCCN1CCOCC1 ?
Luc counter: inactive; KCNH2 WT inh: inactive; KCNH2 3.1 block: inactive

What do the screens show for `COC(=O)[C@@]12CCCN1[C@H](c1ccc(-c3cccc(Cl)c3)c(OC)c1)[C@H]1C(=O)N(C)C(=O)[C@H]12`?
KCNH2 WT inh: inactive; KCNH2 3.1 block: -100

How did Cc1ccc(N(C(=O)CNC(=O)c2ccco2)C(C(=O)NC2CCCCC2)c2cccnc2)cc1C (configuration not stated) do in these assays?
KCNH2 WT inh: inactive; KCNH2 3.1 block: inactive

Results for COc1ccccc1C(=O)O/N=C(\N)c1ccccn1 ?
KCNH2 WT inh: inactive; KCNH2 3.1 block: inactive

What do the screens show for `CC(Oc1ccc(F)cc1)C(=O)Nc1cccc(-c2nn[nH]n2)c1` (configuration not stated)?
KCNH2 WT inh: -86; KCNH2 3.1 block: inactive

How did COc1ccccc1/C=C/c1nc(C#N)c(N(C)C)o1 do in these assays?
KCNH2 WT inh: inactive; KCNH2 3.1 block: inactive
